One test deals with PKMYT1. The note with it: concentration: 1 μM, replicates: in singlicate, n = 1.
The next test concerns PKN1. As to conditions: concentration: 1 μM, replicates: in singlicate, n = 1.
The test system of the next test is PKN2. As to conditions: concentration: 1 μM, replicates: in singlicate, n = 1.
A further test concerns PLK1. The note with it: n = 1.
In another test the test system is PLK2. The note with it: concentration: 1 μM, replicates: in singlicate, n = 1.
The test system of another test is PLK4. The note with it: concentration: 1 μM, replicates: in singlicate, n = 1.
The test system of another test is PRKCD. The note with it: concentration: 1 μM, replicates: in singlicate, n = 1.
Another test relates to PRKCE. The note with it: concentration: 1 μM, replicates: in singlicate, n = 1.
The test system of another test is PRKCH. The note with it: concentration: 1 μM, replicates: in singlicate, n = 1.
A further test relates to PRKCI. As to conditions: concentration: 1 μM, replicates: in singlicate, n = 1.
In another test the test system is PRKCQ. As to conditions: concentration: 1 μM, replicates: in singlicate, n = 1.
The next test concerns PRKD1. As to conditions: concentration: 1 μM, replicates: in singlicate, n = 1.
The next test has as its system PRKD2. As to conditions: concentration: 1 μM, replicates: in singlicate, n = 1.
In the next test the test system is PRKG1. As to conditions: concentration: 1 μM, replicates: in singlicate, n = 1.
For the next test, the system named is PRKG2. As to conditions: concentration: 1 μM, replicates: in singlicate, n = 1.
The next test relates to T1, PRKR.
T1 construct: gene EIF2AK2
As to conditions: concentration: 1 μM, replicates: in singlicate, n = 1.

Another test has as its system PRKX. The note with it: concentration: 1 μM, replicates: in singlicate, n = 1.
A further test concerns PRP4. The note with it: concentration: 1 μM, replicates: in singlicate, n = 1.
The next test relates to PLK3. As to conditions: concentration: 1 μM, replicates: in singlicate, n = 1.
The next test has as its system PRKD3. The note with it: concentration: 1 μM, replicates: in singlicate, n = 1.
Setting [1] is: concentration: 1 μM, replicates: in singlicate, 1 µM.
Setting [2] is: concentration: 1 μM, replicates: in singlicate.

Values joined by “and” are separate entries in the source; they are usually repeats but may differ in a detail not shown here. Identical values can stand only once. Like-named read-outs stand apart in the source and are kept apart here.
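Further: KINOMEscan kinase panel screen.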

Take `CC(C)(CN)c1nc(-c2ccc(Cl)c(O)c2)c(-c2ccncc2)[nH]1.O=C(O)C(F)(F)F` [SB-477794]: the “%Inh” value is 28% and 26% with PKMYT1 (1 µM); 23% and 0% in the test with PKN1 (1 µM); 0% and 21% in the test with PKN2 (1 µM); 4% and 1% with PLK1 (setting [1]); 0% and 15% in the test on PLK2 (1 µM); 5% and 0% in the test with PLK4 (1 µM). Further, the “%Inh” value is 78% and 87% in the test with PRKCD (1 µM); 96% and 96.3% in the test on PRKCE (1 µM); 92.9% and 94.1% in the test with PRKCH (1 µM); 97.5% and 97.8% in the test with PRKCI (1 µM); 75% and 76% in the test on PRKCQ (1 µM); 92.4% and 93.9% in the test with PRKD1 (1 µM). Moreover, the “%Inh” value in the test with PRKD2 (1 µM) was 89% and 91.8%; in the test with PRKG1 (1 µM), 0% and 20%; in the test on PRKG2 (1 µM), 0% and 10%; in the test with PRKR (1 µM) it was 0% and 12%; in the test with PRKX (1 µM), 21% and 22%; in the test with PRP4 (1 µM) it was 69% and 33%.
In the case of `Cl.Cl.Cl.Fc1ccc(-c2ncn(C3CCNCC3)c2-c2ccnc(Nc3ccccc3)n2)cc1` [SB-238039], the “%Inh” value was 0% and 1% with PKMYT1 (1 µM); 0% and 9% in the test on PKN1 (1 µM); 0% and 24% with PKN2 (1 µM); 4% and 0% with PLK1 (setting [1]); 6% and 0% in the test on PLK2 (1 µM); 15% and 0% in the test with PLK3 (1 µM). For the same compound, the “%Inh” value was 7% and 26% in the test with PLK4 (1 µM); 66% and 28% in the test with PRKCD (1 µM); 69% and 29% with PRKCE (1 µM); 58% and 19% with PRKCH (1 µM); 53% and 34% in the test on PRKCI (1 µM); 20% and 50% with PRKCQ (1 µM). For the same compound, the “%Inh” value in the test with PRKD1 (1 µM) is 96.5% and 91.3%; in the test on PRKD2 (1 µM), 95.3% and 91.8%; in the test with PRKD3 (1 µM), 88% and 90.8%; in the test with PRKG1 (1 µM) it was 3% and 0%; with PRKG2 (1 µM), 0% and 28%; in the test on PRKR (1 µM), 0% and 3%. Also, in the test with PRP4 (1 µM), the “%Inh” value is 32% and 0%.
In the case of `COc1cc2ncn(-c3cc(OCc4sccc4Cl)c(C(N)=O)s3)c2cc1OC` [GSK448459], the “%Inh” value in the test on PLK1 (1 µM) was 100%.
Take `N#Cc1ccc(-c2cc(-c3c[nH]nc3-c3ccccn3)ccn2)cc1` [GW693028]: the “%Inh” value with PKMYT1 was found to be 1%; in the test with PKN1 it was 0%; in the test on PKN2 it was 0%; in the test on PLK1 (setting [2]), 0%; in the test on PLK2, 0%; in the test on PLK3 it was 0%. Further, the “%Inh” value in the test on PLK4 is given as 0%; in the test with PRKCD, 0%; with PRKCE it was 16%; in the test with PRKCH it was 18%; with PRKCI, 0%; in the test on PRKCQ, 15%. Also, the “%Inh” value with PRKD1 turned out to be 63%; with PRKD2, 40%; with PRKD3 it was 0%; in the test with PRKG1, 0%; in the test on PRKG2, 0%; in the test with PRKR it was 0%. For the same compound, the “%Inh” value with PRKX is given as 2%; with PRP4 it was 41%.
With `O=c1cc(N2CCOCC2)nc2n(Cc3cccc(Cl)c3Cl)c(C3CC3)nn12` [GSK2358994], the “%Inh” value in the test with PKMYT1 came to 0%; with PKN1 it was 2%; in the test with PKN2, 0%; in the test with PLK1 (setting [2]), 0%; in the test with PLK2 it was 0%; in the test with PLK3 it was 16%. For the same compound, the “%Inh” value in the test on PLK4 worked out at 9%; with PRKCD, 0%; with PRKCE, 33%; in the test with PRKCH, 0%; in the test with PRKCI it was 4%; in the test on PRKCQ, 0%. The “%Inh” value in the test on PRKD1 came out at 13%; in the test on PRKD2, 0%; with PRKD3, 17%; in the test on PRKG1 it was 14%; with PRKG2 it was 0%; in the test on PRKR it was 0%. Further, the “%Inh” value with PRKX and in the test with PRP4 was 0% throughout.
Turning to `CNc1ncnc2[nH]ncc12` [SKF-18355], the “%Inh” value worked out at 1% in the test with PKMYT1; 0% in the test on PKN1; 2% in the test on PKN2; 31% in the test with PLK1 (setting [2]); 12% in the test with PLK2; 23% in the test with PLK3. The “%Inh” value with PLK4 amounted to 6%; in the test on PRKCD it was 0%; with PRKCE it was 12%; in the test with PRKCH it was 0%; with PRKCI, 0%; in the test with PRKCQ, 0%. Moreover, the “%Inh” value in the test with PRKD1, in the test on PRKD2, in the test with PRKD3, with PRKG1, in the test on PRKG2 and with PRKR was 0% in each case. Besides, the “%Inh” value in the test with PRKX and with PRP4 was 0% each time.
Consider `O=C(c1ccc(-c2cc(-c3c[nH]nc3-c3ccccn3)ccn2)cc1)N1CCOCC1` [GW812171], for which the “%Inh” value in the test on PKMYT1 is on record as 6%; with PKN1, 0%; in the test on PKN2 it was 0%; with PLK1 (setting [2]) it was 0%; in the test with PLK2 it was 14%; with PLK3, 28%. Further, the “%Inh” value is 0% in the test with PLK4; 12% with PRKCD; 14% in the test on PRKCE; 0% with PRKCH; 15% in the test with PRKCI; 0% with PRKCQ. Besides, the “%Inh” value is listed as 0% in the test on PRKD1; 17% with PRKD2; 0% in the test on PRKD3; 10% in the test with PRKG1; 0% with PRKG2; 20% with PRKR. Further, the “%Inh” value in the test with PRKX and in the test on PRP4 was 0% throughout.
Regarding `O=C1Cc2cc(Nc3nc(NCc4cccc(S(=O)(=O)C(F)(F)F)c4)ncc3C(F)(F)F)ccc2N1`, the “%Inh” value in the test with PKMYT1 is on record as 17%; with PKN1, 0%; with PKN2, 0%; in the test on PLK1 (setting [2]), 0%; with PLK2, 5%; in the test on PLK3, 1%. In addition, the “%Inh” value in the test on PLK4 is 4%; in the test with PRKCD, 17%; with PRKCE, 23%; in the test on PRKCH, 0%; with PRKCI it was 0%; with PRKCQ it was 4%. The “%Inh” value in the test with PRKD1 was found to be 16%; in the test on PRKD2 it was 0%; in the test on PRKD3 it was 26%; in the test on PRKG1 it was 0%; in the test on PRKG2, 1%; with PRKR, 0%. Moreover, the “%Inh” value is listed as 0% in the test with PRKX and 10% with PRP4.
Turning to `CCc1ccnc(/C=C/c2n[nH]c3cc(Sc4ccccc4C(=O)NC)ccc23)c1`, the “%Inh” value with PKMYT1 is reported as 0%; with PKN1 it was 9%; with PKN2 it was 0%; with PLK1 (setting [2]) it was 0%; in the test on PLK2 it was 0%; with PLK3, 0%. For the same compound, the “%Inh” value is reported as 83% with PLK4; 9% with PRKCD; 12% with PRKCE; 0% in the test on PRKCH; 1% in the test on PRKCI; 0% in the test with PRKCQ. The “%Inh” value is 0% with PRKD1; 15% in the test on PRKD2; 0% with PRKD3; 0% with PRKG1; 0% in the test with PRKG2; 0% in the test on PRKR. Also, the “%Inh” value in the test with PRKX is reported as 29%; in the test on PRP4 it was 0%.
`O=C(Nc1n[nH]c2cc(-c3cccc(F)c3)ccc12)C1CC1` [SB-735464]: the “%Inh” value in the test with PKMYT1 came to 1%; in the test with PKN1 it was 7%; in the test on PKN2, 17%; in the test with PLK1 (setting [2]), 0%; in the test with PLK2 it was 37%; with PLK3, 13%. Moreover, the “%Inh” value was 4% in the test on PLK4; 0% in the test with PRKCD; 34% in the test on PRKCE; 8% with PRKCH; 0% in the test on PRKCI; 5% in the test on PRKCQ. The “%Inh” value is given as 0% with PRKD1; 0% with PRKD2; 1% in the test on PRKD3; 16% in the test on PRKG1; 0% in the test on PRKG2; 0% in the test on PRKR. For the same compound, the “%Inh” value turned out to be 0% in the test on PRKX and 7% in the test on PRP4.
For `NCCNS(=O)(=O)c1ccc(-c2ccnc3[nH]ccc23)cc1` [GSK977617], the “%Inh” value with PKMYT1 (1 µM) was 5% and 0%; in the test with PKN1 (1 µM), 44% and 19%; in the test on PKN2 (1 µM), 66% and 50%; in the test with PLK1 (setting [1]) it was 6% and 2%; in the test with PLK2 (1 µM), 10% and 0%; in the test on PLK3, 0%. Moreover, the “%Inh” value with PLK4 (1 µM) is 26% and 24%; with PRKCD (1 µM), 97.7% and 95.2%; in the test with PRKCE (1 µM), 96.8% and 68%; with PRKCH (1 µM) it was 95% and 91%; in the test with PRKCI (1 µM) it was 56% and 47%; in the test on PRKCQ (1 µM), 86% and 70%. Further, the “%Inh” value with PRKD1 (1 µM) is 49% and 33%; in the test with PRKD2 (1 µM), 51% and 23%; in the test with PRKD3 (1 µM) it was 45% and 33%; with PRKG1 (1 µM) it was 97.6% and 96.7%; in the test on PRKG2 (1 µM) it was 98.6% and 98%; in the test on PRKR (1 µM) it was 52% and 42%. The “%Inh” value was 94.7% and 92.2% in the test on PRKX (1 µM); 28% and 20% with PRP4 (1 µM).

For the origin of these results see publication PMC5540273 (PLoS ONE, 2017).
